“And” between values parts separate entries of the source, which are not always exact repeats. Identical values can stand only once. Records with an inconclusive call do not appear. Entries that show only a call come without a potency. Where a structure was tested more than once in an assay, its records may differ in their call. The source made the active and inactive calls. Calls come from the whole dose curve.
Assays:
[1] = biological target: Acetylcholinesterase (Homo sapiens) (UniProt P22303); assay: Acetylcholinesterase (AChE) small molecule antagonists: colormetric cell-based qHTS assay (AID 1347395); note: nearly all actives have a fitted effect of over 30% in size
Sequence of Acetylcholinesterase (Homo sapiens) (P22303 whole entry, looked up): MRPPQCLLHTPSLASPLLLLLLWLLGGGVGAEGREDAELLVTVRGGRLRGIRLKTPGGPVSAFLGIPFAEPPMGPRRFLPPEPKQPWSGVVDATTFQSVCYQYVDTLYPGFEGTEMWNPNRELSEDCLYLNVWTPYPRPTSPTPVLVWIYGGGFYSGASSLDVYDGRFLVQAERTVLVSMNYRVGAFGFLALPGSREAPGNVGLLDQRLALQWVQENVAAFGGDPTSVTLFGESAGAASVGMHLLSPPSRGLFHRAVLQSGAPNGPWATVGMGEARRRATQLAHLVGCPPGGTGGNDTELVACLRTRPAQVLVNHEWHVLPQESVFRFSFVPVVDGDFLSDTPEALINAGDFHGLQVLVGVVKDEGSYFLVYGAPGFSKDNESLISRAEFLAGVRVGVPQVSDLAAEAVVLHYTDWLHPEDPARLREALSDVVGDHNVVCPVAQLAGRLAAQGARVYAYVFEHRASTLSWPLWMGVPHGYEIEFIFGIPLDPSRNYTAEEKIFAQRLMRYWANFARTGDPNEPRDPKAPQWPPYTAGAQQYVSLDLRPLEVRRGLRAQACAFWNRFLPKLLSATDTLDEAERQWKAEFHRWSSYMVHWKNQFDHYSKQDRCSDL
Outline: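 SH-SY5Y cells; cpd 30 min 37 C; + DTNB/acetylthiocholine, 90 min 37 C; colorimetric thiocholine read; qHTS.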

[2] = biological target: Acetylcholinesterase (Homo sapiens) (UniProt P22303); assay: Acetylcholinesterase (AChE) small molecule antagonists: enzyme-based qHTS assay (AID 1347397); settings: Potency: AChE enzyme activity inhibition; outcome: AChE enzyme activity inhibition; note: nearly all actives have a fitted effect of over 55% in size
Outline: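 Absorbance-based detection of thiocholine with DTNB served as the read-out. Recombinant human AChE was exposed to compound for 30 min at RT before a 10 min RT incubation with acetylthiocholine.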

[3] = biological target: Acetylcholinesterase (Homo sapiens) (UniProt P22303); assay: Acetylcholinesterase (AChE) small molecule antagonists: fluorescence cell-based qHTS assay (AID 1347398); settings: Potency: AChE activity; outcome: AChE activity; note: nearly all actives have a fitted effect of over 50% in size
Outline: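 Fluorimetric cell-based assay: intact SH-SY5Y cells, 30 min compound preincubation at 37 C, acetylthiocholine substrate with thiol probe Thiolite Green, 40 min RT development, fluorescence 490/520 nm.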

[4] = biological target: Acetylcholinesterase (Homo sapiens) (UniProt P22303); assay: Acetylcholinesterase (AChE) small molecule antagonists: enzyme-based qHTS assay with human liver microsomes (AID 1347399); settings: Potency: qHTS inhibition; outcome: qHTS inhibition; note: nearly all actives have a fitted effect of over 60% in size
Outline: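 Recombinant human AChE (50 mU/mL in the enzyme mix) and human liver microsomes (0.25 mg/mL final) were preincubated with compound and NADPH (0.25 mg/mL final) for 30 min at 37 C. Acetylthiocholine/DTNB was then added; thiocholine was read colorimetrically after 10 min at room temperature.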
Potency is the fitted concentration of half-maximal effect.

Structure (SMILES) | Potency [1] | Potency [2] | Potency [3] | Potency [4]
COc1cccc(CCc2ccccc2OCC(CN(C)C)OC(=O)CCC(=O)O)c1 (stereo not given) | inactive | inactive | inactive | inactive
OC[C@H]1O[C@@](CO)(O[C@H]2O[C@H](CO)[C@@H](O)[C@H](O)[C@H]2O)[C@@H](O)[C@@H]1O | inactive | inactive | inactive | inactive
CN(C)Cc1ccccc1 | inactive | inactive | inactive | inactive
CO/N=C(\C(=O)O)c1csc(NC(=O)CCl)n1 | inactive | inactive | inactive | inactive
CC(=O)CCCCn1c(=O)c2c(ncn2C)n(C)c1=O | inactive | inactive | inactive | inactive
COc1cc(NS(=O)(=O)c2ccc(N)cc2)nc(OC)n1 | inactive | inactive | inactive | inactive
O=C1c2ccccc2C(=O)c2c(O)ccc(O)c21 | inactive | inactive | inactive | inactive
OCCCCl | inactive | inactive | inactive | inactive
Oc1ccc(Cl)cc1Sc1cc(Cl)ccc1O | inactive | inactive | inactive | inactive
COC(=O)c1sccc1S(N)(=O)=O | inactive | inactive | inactive | inactive
COc1cc(C(=O)NCCCCCC(=O)O)cc(OC)c1OC | inactive | inactive | inactive | inactive
NCCNCCN | inactive | inactive | inactive | inactive
C=C[C@H]1CN2CC[C@H]1C[C@H]2[C@H](O)c1ccnc2ccc(OC)cc12 | inactive | inactive | inactive | inactive
c1ccc2cc3ccccc3cc2c1 | inactive | inactive | inactive | inactive
CN(C)c1ccncc1 | inactive | inactive | inactive | inactive
NC(N)=NC(=O)c1nc(Cl)c(N)nc1N | 35.8 µM (active) and 32.9 µM (active) and 27.5 µM (active) | inactive | 12.7 µM (active) and 32.9 µM (active) | inactive
Cc1c(F)c(N2CCNC(C)C2)cc2c1c(=O)c(C(=O)O)cn2C1CC1 (stereo not given) | inactive | inactive | inactive | inactive
CCCCC(CC)COC(=O)CC#N (stereo not given) | inactive | inactive | inactive | inactive
OC[C@H]1O[C@@H]2O[C@H]3[C@H](O)[C@@H](O)[C@@H](O[C@H]4[C@H](O)[C@@H](O)[C@@H](O[C@H]5[C@H](O)[C@@H](O)[C@@H](O[C@H]6[C@H](O)[C@@H](O)[C@@H](O[C@H]7[C@H](O)[C@@H](O)[C@@H](O[C@H]8[C@H](O)[C@@H](O)[C@@H](O[C@H]1[C@H](O)[C@H]2O)O[C@@H]8CO)O[C@@H]7CO)O[C@@H]6CO)O[C@@H]5CO)O[C@@H]4CO)O[C@@H]3CO | inactive | inactive | inactive | inactive
CCCCCCCC/C=C\CCCCCCCC(=O)OCCOC(=O)CCCCCCC/C=C\CCCCCCCC | inactive | inactive | inactive | inactive

Structure (SMILES) | Potency [1] | Potency [2] | Potency [3] | Potency [4]
Nc1cc(Cl)cc(S(=O)(=O)O)c1O | inactive | inactive | inactive | inactive
CC(=O)Oc1ccc([N+](=O)[O-])cc1CCl | inactive | inactive | inactive | inactive
CC1C(C)(C)C2=C(C(=O)CCC2)C1(C)C (stereo not given) | inactive | inactive | inactive | inactive
CCCCC/C(C=O)=C\c1ccccc1 | inactive | inactive | inactive | inactive
O=C(NO)C1(NS(=O)(=O)c2ccc(Oc3ccc(F)cc3)cc2)CCOCC1 | inactive | inactive | inactive | inactive
C/C(=N\O)[C@@H](C)NCC(C)(C)CN[C@H](C)/C(C)=N/O | inactive | inactive | inactive | inactive
NC(CSCC(=O)O)C(=O)O (stereo not given) | inactive | inactive | inactive | inactive
CCCCCCCCOC(C)=O | inactive | inactive | inactive | inactive
O=C(NCN1CCOCC1)c1cnccn1 | inactive | inactive | inactive | inactive
CC(=O)NCc1c(I)c(NC(C)=O)c(I)c(C(=O)O)c1I | inactive | inactive | inactive | inactive
CCCCCCCC/C=C\CCCCCCCC(=O)OC(CO)CO | inactive | inactive | inactive | inactive
C/C=C\C/C=C/CCCCCCCCOC(C)=O | inactive | inactive | inactive | inactive
O=C(Cl)c1c(Cl)c(Cl)c(C(=O)Cl)c(Cl)c1Cl | inactive | inactive | inactive | inactive
O[C@@H]([C@H](O)[C@H](O)CBr)[C@H](O)CBr | inactive | inactive | inactive | inactive
CC(C)(C)NC(N)=O | inactive | inactive | inactive | inactive
OCCCCC(O)CO (stereo not given) | inactive | inactive | inactive | inactive
O=[N+]([O-])c1ccc(CO)cc1 | inactive | inactive | inactive | inactive
OCCOCCOCCOCCO | inactive | inactive | inactive | inactive
C[Si](C)(C)N[Si](C)(C)C | inactive | 3.96 µM (active) and inactive | 1.98 µM (active) and inactive | 19.8 µM (active) and inactive
CC(C)(C)C1=CC(=O)C(C(C)(C)C)=CC1=O | inactive | inactive | inactive | inactive

Structure (SMILES) | Potency [1] | Potency [2] | Potency [3] | Potency [4]
O=C1CCCCCN1SSN1CCCCCC1=O | inactive | inactive | inactive | inactive
COC(=O)[C@H]1[C@H]2C[C@@H]3c4[nH]c5cc(OC)ccc5c4CCN3C[C@H]2C[C@@H](OC(=O)/C=C/c2ccc(O)c(OC)c2)[C@@H]1OC | inactive | inactive | inactive | inactive
CCCCCCCCCCC=CC1CC(=O)OC1=O (stereo not given) | inactive | inactive | inactive | inactive
CCCCCCCC/C=C\CCCCCCCCOCCO | inactive | inactive | inactive | inactive
C[N+](C)(C)CC[N+]1(C)Cc2c(Cl)c(Cl)c(Cl)c(Cl)c2C1 | inactive | inactive | inactive | inactive
O=c1[nH]nc(-c2ccc([N+](=O)[O-])o2)o1 | inactive | inactive | inactive | inactive
C=C[Si](OC(=C)C)(OC(=C)C)OC(=C)C | inactive | inactive | inactive | inactive
O=C(OCCCCCOC(=O)c1ccccc1)c1ccccc1 | inactive | inactive | inactive | inactive
CCC1(c2ccccc2)C(=O)NCNC1=O | inactive | inactive | inactive | inactive
CCn1cc(C(=O)O)c(=O)c2cc(F)c(N3CCNC(C)C3)c(F)c21 (stereo not given) | inactive | inactive | inactive | inactive
O=C(NOCC1CC1)c1ccc(F)c(F)c1Nc1ccc(I)cc1Cl | inactive | inactive | inactive | inactive
Cc1cnccn1 | inactive | inactive | inactive | inactive
CNC(=O)N(c1ccccc1)c1ccccc1 | inactive | inactive | 35.7 µM (active) | inactive
CCOC(=O)c1cccnc1 | inactive | inactive | inactive | inactive
CC(=O)OC/C=C/c1ccccc1 | inactive | inactive | inactive | inactive
COC(=O)c1c(Cl)c(Cl)c(C(=O)OC)c(Cl)c1Cl | inactive | inactive | inactive | inactive
OC1OCCOC1O (stereo not given) | inactive | inactive | inactive | inactive
C=C(C)C(=O)OCC1CCCO1 (stereo not given) | inactive | inactive | inactive | inactive
CC1=CC(=O)CCC1 | inactive | inactive | inactive | inactive
COc1ccc(C2CNC(=O)C2)cc1OC1CCCC1 (stereo not given) | inactive | inactive | inactive | inactive
